Consider 35 molecules from PubChem BioAssay (NCATS).

Inconclusive results are not listed. Where a call stands in place of a potency, no number is given. Where a structure was tested more than once in an assay, its records may differ in their call. Active and inactive are the calls of the source. Unless noted, the call rests on the fitted dose curve; in most records, active means well fitted inhibition curve with a large enough effect in the repeat runs; inconclusive means weak or mixed curves; inactive means flat fitted curve, though single readings scatter.
Potency means the concentration at half of the fitted maximal effect.

Sequence of Cytochrome P450 2D6 (Homo sapiens) (P10635 whole entry, looked up): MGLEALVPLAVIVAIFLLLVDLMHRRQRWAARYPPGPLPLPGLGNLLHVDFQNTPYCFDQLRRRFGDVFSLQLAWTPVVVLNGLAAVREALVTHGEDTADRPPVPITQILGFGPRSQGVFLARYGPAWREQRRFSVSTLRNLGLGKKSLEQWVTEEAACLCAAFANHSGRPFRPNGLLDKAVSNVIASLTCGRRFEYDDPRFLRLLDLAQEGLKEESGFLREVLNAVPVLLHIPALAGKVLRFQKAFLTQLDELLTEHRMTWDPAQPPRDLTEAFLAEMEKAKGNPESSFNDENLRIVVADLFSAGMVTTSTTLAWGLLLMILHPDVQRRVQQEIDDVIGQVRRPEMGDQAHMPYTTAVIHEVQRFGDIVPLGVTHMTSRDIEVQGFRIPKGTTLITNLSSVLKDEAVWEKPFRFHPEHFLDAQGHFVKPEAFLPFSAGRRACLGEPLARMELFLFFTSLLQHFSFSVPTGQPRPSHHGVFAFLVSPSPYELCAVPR

System in one assay: not listed separately
The assay is described as follows: A High-Content qHTS Against Drug Library for the Identification of Small Molecules that Inhibit DYT1 Early Onset Primary Dystonia-Associated Cell Pathology (AID 1645839; calls by dose curve). Particulars: HEK293 Flp-In EGFP-delE TorsinA, punctate imaging, 48 h; series mostly up to 46.1 µM. Put shortly:
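Readout: %pathology, the punctate EGFP-TorsinA distribution from imaging, as the primary channel and cell count as the toxicity counterscreen. HEK293 Flp-In cells expressing delE TorsinA were induced with tetracycline and treated with compound for 48 h.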
On to `c1ccc(CNCCNCc2ccccc2)cc1`, for which the Potency entry was “inactive”.

On to `COc1cc(/C=C/C(=O)O[C@H]2CC[C@]34C[C@]35CC[C@]3(C)[C@@H]([C@H](C)CCC=C(C)C)CC[C@@]3(C)[C@@H]5CC[C@H]4C2(C)C)ccc1O`, for which the Potency result was “inactive”.

In the case of `NC(=O)CC[C@@H]1NC(=O)[C@H](Cc2ccccc2)NC(=O)[C@H](Cc2ccc(O)cc2)NC(=O)CCSSC[C@@H](C(=O)N2CCC[C@H]2C(=O)N[C@@H](CCCN=C(N)N)C(=O)NCC(N)=O)NC(=O)[C@H](CC(N)=O)NC1=O`, the Potency entry is “inactive”.

Regarding `CN(C)CC/C=C1\c2ccccc2Sc2ccc(Cl)cc21`, the Potency is 12.6 µM (active).

With `O=C(Nc1ccc(Cl)c(Cl)c1)C1CC1`, the Potency result was “inactive”.

As for `CO/N=C1\CN(c2nc3c(cc2F)c(=O)c(C(=O)O)cn3C2CC2)CC1CN` (centres undefined), the Potency result is “inactive”.

For the molecule `CCN(CC)C(=O)N1CCN(C)CC1`, the Potency result is “inactive”.

Turning to `CNC(=O)CN(CCN(CCN(CC(=O)[O-])CC(=O)NC)CC(=O)[O-])CC(=O)[O-].O.[Gd+3]`, the Potency entry is “inactive”.

With `NCCc1ccn[nH]1`, the Potency entry was “inactive”.

As to `CCC(C(=O)OCCN(CC)CC)c1ccccc1` (centres undefined), the Potency entry is “inactive”.

As for `OC[C@H]1O[C@@H](n2cnc3c(=S)nc[nH]c32)[C@H](O)[C@@H]1O`, the Potency entry was “inactive”.

Turning to `CN1CCC[C@@H]1c1cccnc1`, the Potency entry was “inactive”.

Regarding `OC[C@H]1O[C@H](O[C@]2(CCl)O[C@H](CCl)[C@@H](O)[C@@H]2O)[C@H](O)[C@@H](O)[C@H]1Cl`, the Potency entry was “inactive”.

`Cc1cc2c(cc1CC(=O)c1sccc1S(=O)(=O)Nc1onc(C)c1Cl)OCO2`: the Potency entry is “inactive”.

Take `C[C@]12CC[C@@H]3c4ccc(O)cc4CC[C@H]3[C@@H]1C[C@@H](O)[C@@H]2O`: the Potency result was “inactive”.

Regarding `CCCC(=O)Nc1ccc(OCC(O)CNC(C)C)c(C(C)=O)c1` (centres undefined), the Potency entry was “inactive”.

For the molecule `CC1(C)OC[C@@H](COC(=O)CCc2ccc(OC[C@@H](O)CNCCNC(=O)N3CCOCC3)cc2)O1`, the Potency entry was “inactive”.

Take `CCCCCCC[N+](CC)(CC)CCCCc1ccc(Cl)cc1`: the Potency result is “inactive”.

Turning to `C[C@]12CC[C@H]3[C@@H](CCC4=CC(=O)CC[C@@]43C)[C@@H]1CC[C@@H]2C(=O)CO`, the Potency result was “inactive”.

Take `Cc1c(N(C)CS(=O)(=O)O)c(=O)n(-c2ccccc2)n1C`: the Potency result was “inactive”.

Regarding `NC(=O)c1cc[n+](CC2=C(C(=O)[O-])N3C(=O)[C@@H](NC(=O)Cc4cccs4)[C@H]3SC2)cc1`, the Potency result was “inactive”.

On to `O=C1OCCN1/N=C/c1ccc([N+](=O)[O-])o1`, for which the Potency entry was “inactive”.

In the case of `COc1cc(C(=S)N2CCOCC2)cc(OC)c1OC`, the Potency result is “inactive”.

Take `NC(CO)(CO)CO`: the Potency result is “inactive”.

`CC[C@@H](CO)NCCN[C@@H](CC)CO`: the Potency entry was “inactive”.

Take `COc1cc2c(cc1OC)C(C(C(=O)N(CCc1ccc(OC)c(OC)c1OC)CCc1ccc(OC)c(OC)c1OC)c1ccccc1)=NCC2` (centres undefined): the Potency entry is “inactive”.

For `O=C1OC2(c3ccc(O)cc3Oc3cc(O)ccc32)c2ccccc21`, the Potency was 7.08 µM (active).

As for `CC(O)(P(=O)(O)O)P(=O)(O)O`, the Potency entry was “inactive”.

On to `Cc1c(C)n(Cc2ccccc2)c2ccc(C(=O)OCCN(C)C)cc12`, for which the Potency was 11.2 µM (active).

Consider `CC(=O)Nc1c(I)cc(I)c(C(=O)O)c1I`, for which the Potency entry was “inactive”.

For the molecule `CCCCN1CCCC1C(=O)Nc1c(C)cc(C)cc1C` (centres undefined), the Potency result is “inactive”.

As for `CC(C)(C(=O)c1cccnc1)c1cccnc1`, the Potency result is “inactive”.

As for `OCc1ccccc1O`, the Potency entry was “inactive”.

With `NC(=O)C(=O)N/N=C/c1ccc([N+](=O)[O-])o1`, the Potency entry is “inactive”.

Consider `CCOC(=O)[C@H](CCc1ccccc1)N[C@@H](C)C(=O)N1Cc2ccccc2C[C@H]1C(=O)O`, for which the Potency result was “inactive”.

For the next assay, the target named is Cytochrome P450 2D6 (Homo sapiens) (UniProt P10635). Kind of assay: Cytochrome P450 family 2 subfamily D member 6 (CYP2D6) small molecule antagonists: luciferase biochemical (cell-free) qHTS assay (AID 1645840). Further: nearly all actives have a fitted effect of over 55% in size. Conditions: P450-Glo CYP2D6 enzyme, luciferin luminescence, 1 h; series mostly up to 57.4 µM. The procedure, abridged:
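P450-Glo luminescent screen: recombinant CYP2D6 enzyme–proluciferin substrate mix preincubated with compound 10 min at room temperature, then NADPH regeneration added for 1 h at room temperature. Detection reagent added for 20 min; luciferin light read as relative luminescence units.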
`c1ccc(CNCCNCc2ccccc2)cc1`: the Potency is 0.692 µM (active).

Take `COc1cc(/C=C/C(=O)O[C@H]2CC[C@]34C[C@]35CC[C@]3(C)[C@@H]([C@H](C)CCC=C(C)C)CC[C@@]3(C)[C@@H]5CC[C@H]4C2(C)C)ccc1O`: the Potency entry was “inactive”.

As to `NC(=O)CC[C@@H]1NC(=O)[C@H](Cc2ccccc2)NC(=O)[C@H](Cc2ccc(O)cc2)NC(=O)CCSSC[C@@H](C(=O)N2CCC[C@H]2C(=O)N[C@@H](CCCN=C(N)N)C(=O)NCC(N)=O)NC(=O)[C@H](CC(N)=O)NC1=O`, the Potency entry is “inactive”.

Turning to `CN(C)CC/C=C1\c2ccccc2Sc2ccc(Cl)cc21`, the Potency is 1.23 µM (active).

`O=C(Nc1ccc(Cl)c(Cl)c1)C1CC1`: the Potency result was “inactive”.

Turning to `CO/N=C1\CN(c2nc3c(cc2F)c(=O)c(C(=O)O)cn3C2CC2)CC1CN` (centres undefined), the Potency entry was “inactive”.

On to `CCN(CC)C(=O)N1CCN(C)CC1`, for which the Potency result is “inactive”.

With `CNC(=O)CN(CCN(CCN(CC(=O)[O-])CC(=O)NC)CC(=O)[O-])CC(=O)[O-].O.[Gd+3]`, the Potency entry is “inactive”.

As to `NCCc1ccn[nH]1`, the Potency entry is “inactive”.

In the case of `CCC(C(=O)OCCN(CC)CC)c1ccccc1` (centres undefined), the Potency is 3.09 µM (active).

Consider `OC[C@H]1O[C@@H](n2cnc3c(=S)nc[nH]c32)[C@H](O)[C@@H]1O`, for which the Potency result was “inactive”.

In the case of `CN1CCC[C@@H]1c1cccnc1`, the Potency entry is “inactive”.

Turning to `OC[C@H]1O[C@H](O[C@]2(CCl)O[C@H](CCl)[C@@H](O)[C@@H]2O)[C@H](O)[C@@H](O)[C@H]1Cl`, the Potency result is “inactive”.

In the case of `Cc1cc2c(cc1CC(=O)c1sccc1S(=O)(=O)Nc1onc(C)c1Cl)OCO2`, the Potency was 4.36 µM (active) and inactive.

On to `C[C@]12CC[C@@H]3c4ccc(O)cc4CC[C@H]3[C@@H]1C[C@@H](O)[C@@H]2O`, for which the Potency result was “inactive”.

For the molecule `CCCC(=O)Nc1ccc(OCC(O)CNC(C)C)c(C(C)=O)c1` (centres undefined), the Potency entry was “inactive”.

As to `CC1(C)OC[C@@H](COC(=O)CCc2ccc(OC[C@@H](O)CNCCNC(=O)N3CCOCC3)cc2)O1`, the Potency entry is “inactive”.

Take `CCCCCCC[N+](CC)(CC)CCCCc1ccc(Cl)cc1`: the Potency was 0.0977 µM (active).

Turning to `C[C@]12CC[C@H]3[C@@H](CCC4=CC(=O)CC[C@@]43C)[C@@H]1CC[C@@H]2C(=O)CO`, the Potency entry is “inactive”.

For `Cc1c(N(C)CS(=O)(=O)O)c(=O)n(-c2ccccc2)n1C`, the Potency result was “inactive”.

In the case of `NC(=O)c1cc[n+](CC2=C(C(=O)[O-])N3C(=O)[C@@H](NC(=O)Cc4cccs4)[C@H]3SC2)cc1`, the Potency result is “inactive”.

For the molecule `COc1cc(C(=S)N2CCOCC2)cc(OC)c1OC`, the Potency entry was “inactive”.

In the case of `NC(CO)(CO)CO`, the Potency result is “inactive”.

`CC[C@@H](CO)NCCN[C@@H](CC)CO`: the Potency result was “inactive”.

For `COc1cc2c(cc1OC)C(C(C(=O)N(CCc1ccc(OC)c(OC)c1OC)CCc1ccc(OC)c(OC)c1OC)c1ccccc1)=NCC2` (centres undefined), the Potency is 12.3 µM (active).

Regarding `O=C1OC2(c3ccc(O)cc3Oc3cc(O)ccc32)c2ccccc21`, the Potency entry is “inactive”.

On to `CC(O)(P(=O)(O)O)P(=O)(O)O`, for which the Potency result was “inactive”.

As to `Cc1c(C)n(Cc2ccccc2)c2ccc(C(=O)OCCN(C)C)cc12`, the Potency is 13.8 µM (active).

Take `CC(=O)Nc1c(I)cc(I)c(C(=O)O)c1I`: the Potency was 19.5 µM (active).

In the case of `CCCCN1CCCC1C(=O)Nc1c(C)cc(C)cc1C` (centres undefined), the Potency was 3.89 µM (active).

For `CC(C)(C(=O)c1cccnc1)c1cccnc1`, the Potency result was “inactive”.

Turning to `OCc1ccccc1O`, the Potency result was “inactive”.

Turning to `NC(=O)C(=O)N/N=C/c1ccc([N+](=O)[O-])o1`, the Potency was 6.17 µM (active).

`CCOC(=O)[C@H](CCc1ccccc1)N[C@@H](C)C(=O)N1Cc2ccccc2C[C@H]1C(=O)O`: the Potency entry was “inactive”.
